This note sets out measurements from PMC4336329 (PLoS ONE, 2015).

The whole screen tested about 310,000 compounds, of which about 14,000 (4.5%) showed an effect of 50% or more. Effects have a minus sign here. Shown is part of a subset that was picked to be rich in strong results.
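Note: peak tail current of the secondary pulse compared with the same well before compound.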

human ether-à-go-go-related gene (hERG) potassium channel, sequence (Q12809 whole entry, looked up): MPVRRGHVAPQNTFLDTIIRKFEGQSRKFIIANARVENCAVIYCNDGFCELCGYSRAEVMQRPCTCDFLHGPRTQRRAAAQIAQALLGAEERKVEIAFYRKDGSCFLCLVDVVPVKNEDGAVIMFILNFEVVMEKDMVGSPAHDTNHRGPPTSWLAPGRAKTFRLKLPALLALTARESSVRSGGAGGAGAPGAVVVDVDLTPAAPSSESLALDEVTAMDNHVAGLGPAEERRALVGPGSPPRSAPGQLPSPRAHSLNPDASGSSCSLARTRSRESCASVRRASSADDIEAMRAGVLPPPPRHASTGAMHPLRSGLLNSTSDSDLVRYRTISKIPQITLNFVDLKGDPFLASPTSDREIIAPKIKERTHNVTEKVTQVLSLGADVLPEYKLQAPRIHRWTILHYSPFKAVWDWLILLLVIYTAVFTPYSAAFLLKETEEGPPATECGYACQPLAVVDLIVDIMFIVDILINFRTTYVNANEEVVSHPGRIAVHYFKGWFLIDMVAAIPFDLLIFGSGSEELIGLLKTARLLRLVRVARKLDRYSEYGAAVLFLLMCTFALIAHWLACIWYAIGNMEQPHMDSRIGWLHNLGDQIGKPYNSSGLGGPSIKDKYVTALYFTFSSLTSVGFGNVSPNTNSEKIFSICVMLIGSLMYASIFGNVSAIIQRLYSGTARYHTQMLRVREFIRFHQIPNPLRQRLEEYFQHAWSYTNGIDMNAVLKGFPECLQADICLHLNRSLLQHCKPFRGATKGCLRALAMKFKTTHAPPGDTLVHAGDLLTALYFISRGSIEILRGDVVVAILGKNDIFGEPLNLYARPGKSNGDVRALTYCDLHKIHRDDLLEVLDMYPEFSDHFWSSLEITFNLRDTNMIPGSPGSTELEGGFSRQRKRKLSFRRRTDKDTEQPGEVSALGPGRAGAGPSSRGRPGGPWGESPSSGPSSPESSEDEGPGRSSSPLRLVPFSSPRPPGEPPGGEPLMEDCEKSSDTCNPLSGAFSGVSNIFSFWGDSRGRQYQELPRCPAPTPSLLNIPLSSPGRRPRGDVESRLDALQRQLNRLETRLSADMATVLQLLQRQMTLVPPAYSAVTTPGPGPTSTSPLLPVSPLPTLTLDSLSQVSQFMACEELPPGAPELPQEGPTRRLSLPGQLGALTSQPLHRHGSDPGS

The test concerns the target human ether-à-go-go-related gene (hERG) potassium channel (human, UniProt Q12809). The test can be described thus: primary screen, population patch clamp on CHO cells stably expressing hERG; higher = less effect of the substance.
As for `O=C(CCN1C(=O)c2ccccc2C1=O)Nc1sc2c(c1C(=O)NCc1ccco1)CCCC2`, the “hERG current change (%, negative = inhibition) at 10uM” value is recorded as -13.2%.
With `CCOc1ccc(-c2cc(CCCC(=O)NCc3cccnc3)no2)cc1` the figure was -35%.
With `COc1ccccc1CNc1ncccn1.O=C(O)C(=O)O`, the “hERG current change (%, negative = inhibition) at 10uM” value is given as 23.6%.
With `CN1CCN(C(=O)c2cnn(-c3ccccc3)c2NC(=O)c2ccc(Br)cc2)CC1` the figure was -81.4%; with `O=C(CSc1ccc(-c2ccc(F)cc2)nn1)N1CCOCC1`, -17.4%.
In the case of `CSCC(=O)N1CCCC(N2CCN(c3cccc(C(F)(F)F)c3)CC2)C1` (stereo not drawn), the “hERG current change (%, negative = inhibition) at 10uM” value was -48.1%.
The value for `Cc1cccc(NC(=O)CCN2CC(C)CC(C)C2)c1.Cl` (stereo not drawn) was -49.2%; that for `CC(C)(O)C#Cc1ccc(C(=O)N2CCN(c3ccc([N+](=O)[O-])cc3)CC2)cc1` was -70.4%; that for `CCCOc1ccc(N2C(=O)CC(SCc3nc4ccccc4[nH]3)C2=O)cc1` (stereo not drawn) was -41.2%.
The value for `COc1ccc(NC(=O)NNC(=O)c2ccc(Cl)cc2Cl)cc1OC` was 13%; that for `CCCc1cc(=O)oc2cc(C)cc(OCC(=O)NC3CCN(Cc4ccccc4)CC3)c12` was -10.3%.
With `CCOc1ccc(CN2CCN(Cc3cnc(-c4ccccc4)s3)CC2CCO)cc1` (stereo not drawn) the figure was -90.7%; with `CC(C)=C1SC(N2CCN(c3cccc(C(F)(F)F)c3)CC2)=NC1=O`, -2.7%; with `Cc1[nH]c2ccccc2c1C(c1ccncc1)N1CCN(c2ccccn2)CC1` (stereo not drawn), 8.61%.
`O=C(CCc1nnc2ccc(N3CCC4(CC3)OCCO4)nn12)N1CCCCC1`: the “hERG current change (%, negative = inhibition) at 10uM” value amounted to 16.7%.
Regarding `Cc1cc(C)n(CCn2nc(C)cc2C)n1`, the “hERG current change (%, negative = inhibition) at 10uM” value came out at 4.43%.
`CCC1CCCCN1C(=O)CSc1nc2ccsc2c(=O)n1Cc1ccccc1` (stereo not drawn): the “hERG current change (%, negative = inhibition) at 10uM” value is reported as -78.3%.
As to `OCC1CCCN(Cc2cn(Cc3ccccc3)nc2-c2cc3ccccc3o2)C1` (stereo not drawn), the “hERG current change (%, negative = inhibition) at 10uM” value was -41.9%.
As to `COc1ccccc1C(CCN(Cc1cccs1)C(C)=O)c1ccco1` (stereo not drawn), the “hERG current change (%, negative = inhibition) at 10uM” value is given as -2.93%.
For the compound `Cn1c(=O)c2c(nc(SCC(=O)NCC3CCCO3)n2C)n(C)c1=O` (stereo not drawn), the “hERG current change (%, negative = inhibition) at 10uM” value turned out to be 2.28%.
`O=C(Nc1ccccn1)c1ccc2c(=O)n3c(nc2c1)CCCCC3`: the “hERG current change (%, negative = inhibition) at 10uM” value was -47.2%.
The value for `CCc1ccc(NC(=O)N(CCCN2CCOCC2)Cc2cccs2)cc1` was -52.8%; that for `CC(=O)Nc1cc(-c2nn(CC(=O)N3CCCCC3)c(=O)c3ccccc23)ccc1N1CCOCC1` was 2.8%; that for `Cc1ccc2cc(CNCCc3ccccc3C)c(=O)[nH]c2c1` was -69.7%.
In the case of `Cc1cc(C(=O)NCC(=O)OCC(=O)NCCc2ccccc2)ccc1[N+](=O)[O-]`, the “hERG current change (%, negative = inhibition) at 10uM” value came out at -16.9%.
Turning to `O=C(Nc1cccc(C(=O)O)c1)/C(=C\c1ccco1)NC(=O)c1ccc(Br)o1`, the “hERG current change (%, negative = inhibition) at 10uM” value is listed as -28.1%.
`Cc1cccn2c(=O)nc(SCC(=O)N3CCCCC3)nc12`: the “hERG current change (%, negative = inhibition) at 10uM” value was -18.6%.
`COc1ccc(S(=O)(=O)Nc2nc3c(s2)C(=O)CC(C)(C)C3)cc1`: the “hERG current change (%, negative = inhibition) at 10uM” value turned out to be -10.3%.
With `CCOC(=O)C(CC(=O)O)NCc1ccco1` (stereo not drawn) the figure was 17.4%; with `CCOC(=O)N1CCN(CC(=O)Nc2ccc([N+](=O)[O-])cc2C(=O)Nc2ccccc2F)CC1`, -50.7%.
Consider `O=C(Cc1ccc(F)cc1)NCCS(=O)(=O)N1CCN(c2cccc(Cl)c2)CC1`, for which the “hERG current change (%, negative = inhibition) at 10uM” value is -16.2%.
On to `CCc1ccc(NS(=O)(=O)c2ccc3oc(=O)ccc3c2)cc1`, for which the “hERG current change (%, negative = inhibition) at 10uM” value stood at -1.91%.
For the compound `C[C@]12CCC3C(CC[C@H]4CC(O)CC[C@]34C)C1CC/C2=N/NC(=O)c1ccncc1` (stereo partly drawn), the “hERG current change (%, negative = inhibition) at 10uM” value is -10.8%.
`COc1cc(C)ccc1OCCOCCN(C)Cc1ccccc1.O=C(O)C(=O)O`: the “hERG current change (%, negative = inhibition) at 10uM” value is -32.8%.
In the case of `Cc1ccc(C(=O)CCC(=O)Nc2ccccc2C)cc1C`, the “hERG current change (%, negative = inhibition) at 10uM” value is given as 15%.
For the compound `Cc1cc2oc(C(=O)N3CCN(CCc4ccccn4)CC3)c(C)c2cc1C`, the “hERG current change (%, negative = inhibition) at 10uM” value was -21.2%.
In the case of `CC(=O)c1cccc(NC(=S)NC(=O)c2cccc(Cl)c2)c1`, the “hERG current change (%, negative = inhibition) at 10uM” value was -3.58%.
Regarding `COc1ccc(-c2cc(N3C(=O)Nc4ccccc4N3O)n[nH]2)cc1OC`, the “hERG current change (%, negative = inhibition) at 10uM” value is on record as 3.84%.
With `Cc1ccc(OCC(=O)N/N=C/c2cn(C)c3ccccc23)cc1` the figure was 10.2%.
For the compound `O=C(N/N=C\c1ccc(Cl)s1)c1cccs1`, the “hERG current change (%, negative = inhibition) at 10uM” value was 23.2%.
On to `COc1ccc(CCN(C)C(=O)C2CCN(Cc3cccc(OC)c3OC)CC2)cc1OC.O=C(O)C(=O)O`, for which the “hERG current change (%, negative = inhibition) at 10uM” value was -3.13%.
As to `COc1ccc(NC(=O)NC2(C(=O)N3CCN(C)CC3)CCCCC2)cc1`, the “hERG current change (%, negative = inhibition) at 10uM” value is 9.88%.
Regarding `Cc1cccc(NC(=O)COc2coc(CN3CCN(c4ccccc4)CC3)cc2=O)c1C`, the “hERG current change (%, negative = inhibition) at 10uM” value is -28.6%.
On to `CCCCn1c(-c2cccnc2)nc2cc3[nH]c(=O)c(C(C)C)nc3cc21`, for which the “hERG current change (%, negative = inhibition) at 10uM” value was -50.4%.
The value for `CC1=C(C(=O)Nc2ccc(C(=O)NCCCN3CCCCC3)cc2)SCCO1` was -24.8%; that for `COc1ccc(OC)c(CNC(=O)C2CCCN(c3ncnc4c3nc3n4CCCCC3)C2)c1` (stereo not drawn) was -59%; that for `CCOC(=O)c1c(C)[nH]c(C=O)c1Cc1cccc(Cl)c1` was 6.47%.
On to `O=C(C1=C[C@@H](C2CCCCC2)C[C@@H](OCCCCO)O1)N1CCN(Cc2ccccc2)CC1`, for which the “hERG current change (%, negative = inhibition) at 10uM” value is reported as -50.1%.
`CCOCCCNC(=O)C(NC(=O)c1ccccc1O)c1ccccc1` (stereo not drawn): the “hERG current change (%, negative = inhibition) at 10uM” value came out at 7.92%.
The value for `Cc1c(C)n(-c2ccccc2)c2ncnc(NCCCN(C)C)c12` was 0.841%; that for `COC(=O)c1c(NC(=S)Nc2ccc(F)cc2[N+](=O)[O-])sc2c1CCCCC2` was 4.46%.
As for `COc1ccc(CN2CCN(Cc3ccccc3)CC2)c(OC)c1`, the “hERG current change (%, negative = inhibition) at 10uM” value is listed as -69.9%.
For the compound `O=C(COc1ccccc1)N(Cc1cccs1)C1CCS(=O)(=O)C1` (stereo not drawn), the “hERG current change (%, negative = inhibition) at 10uM” value is -17.4%.
Turning to `COc1cccc(C(=O)C2CCCN(Cc3cccc(OCCO)c3)C2)c1` (stereo not drawn), the “hERG current change (%, negative = inhibition) at 10uM” value is given as -48.7%.
Consider `COc1cccc(C(=O)N2CCCC(CCC(=O)NCc3ccc(F)c(F)c3)C2)c1` (stereo not drawn), for which the “hERG current change (%, negative = inhibition) at 10uM” value is on record as -17.5%.
As to `CCOc1ccc2nc(NCCNC(=O)C(C)C)c(C)cc2c1`, the “hERG current change (%, negative = inhibition) at 10uM” value was -61%.
As for `COc1cc(C(=S)N2CCOCC2)ccc1OC(=O)c1cc([N+](=O)[O-])cc([N+](=O)[O-])c1`, the “hERG current change (%, negative = inhibition) at 10uM” value is listed as 0.943%.
Regarding `O=C(Nc1ccc(Cl)c(S(=O)(=O)N2CCOCC2)c1)c1cn2ccccc2n1`, the “hERG current change (%, negative = inhibition) at 10uM” value is on record as 11.9%.
With `Cc1ncoc1C(=O)N1CCCC(N2CCN(c3cccc(C(F)(F)F)c3)CC2)C1` (stereo not drawn) the figure was -35.7%; with `COCc1cc(Sc2cccc(Cl)c2Cl)nc(-c2ccccc2)n1`, 9.15%.
Consider `CCC1CCCCN1CCCNC(=O)c1csc2c1CCCCC2` (stereo not drawn), for which the “hERG current change (%, negative = inhibition) at 10uM” value was -56.7%.
Turning to `CCOCCCn1c(SCC(=O)Nc2cc(OC)ccc2OC)nc2ccccc2c1=O`, the “hERG current change (%, negative = inhibition) at 10uM” value is listed as -55.7%.
Turning to `CN(C)C=O.CNC(=O)CSc1nc2nc(C)cc(C)n2n1`, the “hERG current change (%, negative = inhibition) at 10uM” value is given as 0.176%.
With `CCCCCCCNC1=CC(=O)CC(c2ccco2)C1` (stereo not drawn), the “hERG current change (%, negative = inhibition) at 10uM” value was -76.9%.
As to `Cc1noc(C)c1C(=O)NCCc1ccccc1`, the “hERG current change (%, negative = inhibition) at 10uM” value was 0.324%.
For the compound `Cc1ccc(N2OC3C(=O)NC(=O)C3C2c2ccco2)cc1` (stereo not drawn), the “hERG current change (%, negative = inhibition) at 10uM” value came to 7.89%.
Regarding `COc1ccc(CCN(Cc2cc3ccc(C)cc3n3nnnc23)C(C)=O)cc1OC`, the “hERG current change (%, negative = inhibition) at 10uM” value was -32.7%.
Turning to `COc1ccc(CNn2c(-c3cccc(C)c3)nc3ccccc3c2=O)cc1OC`, the “hERG current change (%, negative = inhibition) at 10uM” value is -73.6%.
With `C(#Cc1ccccc1)CN1CCN(c2ccccn2)CC1.Cl` the figure was -8.88%; with `CCOCCCNC(=O)C(NC(=O)c1ccccn1)c1ccc(C)cc1` (stereo not drawn), -0.00042%; with `O=C(NCc1ccccc1Cl)c1ccc(CS(=O)Cc2ccc(Cl)cc2)o1` (stereo not drawn), -46.9%.
Regarding `CCCOc1ccc(C(=O)NNC(=O)c2cccc(S(=O)(=O)N3CCN(C(C)=O)CC3)c2)cc1OC`, the “hERG current change (%, negative = inhibition) at 10uM” value is given as -13.8%.
With `O=C(CN1CCN(C(C(=O)Nc2ccc(Cl)cc2C(F)(F)F)c2ccccc2)CC1)NC1CC1` (stereo not drawn) the figure was -70.2%; with `CC(C)Cn1c(N)c(C(=O)COC(=O)Cc2cccs2)c(=O)n(C)c1=O`, -51.7%; with `Cc1ccc(CNC(=O)CCC(=O)Nc2nnc(C3CCCCC3)s2)cc1`, 17.6%.
Take `CCOC(=O)C1(CCCc2ccccc2)CCN(C(=O)CCCn2cncn2)CC1`: the “hERG current change (%, negative = inhibition) at 10uM” value is -44.1%.
The value for `O=[N+]([O-])c1cc2c(c(CSc3nnc4ccccn34)c1)OCOC2` was -12.4%; that for `COc1ccc(CC(=O)NCc2nnc(SCC(=O)Nc3nccs3)n2-c2ccccc2)cc1` was 2.7%.
For the compound `O=[N+]([O-])c1ccc(C[n+]2cccc3ccccc32)cc1.[Cl-]`, the “hERG current change (%, negative = inhibition) at 10uM” value came to -3.07%.
As to `CCc1cccc(C)c1NC(=O)Cn1nc(C)n2cccc2c1=O`, the “hERG current change (%, negative = inhibition) at 10uM” value is listed as 22.9%.
For `CCN(CC)CCCNc1nc2cc(OC)c(OC)cc2c2nc(-c3ccccc3)nn12`, the “hERG current change (%, negative = inhibition) at 10uM” value was -7.77%.
Regarding `Cn1c(CN2CCN(c3ccc(Cl)cc3)CC2)nc2ccccc21`, the “hERG current change (%, negative = inhibition) at 10uM” value is -14.3%.
As for `COc1ccc(NC(=O)CCN2CCN(c3ccc(F)cc3)CC2)cc1`, the “hERG current change (%, negative = inhibition) at 10uM” value is on record as -33%.
Turning to `CC(C)c1c(O)nc(SCc2ccccc2)[nH]c1=O`, the “hERG current change (%, negative = inhibition) at 10uM” value is given as 11.5%.
